# ChEMBL document CHEMBL4513216, “Probing the Open Global Health Chemical Diversity Library for Multistage-Active Starting Points for Next-Generation Antimalarials” (ACS Infect Dis, 2020)
# Hit rate of the full screen: of about 69,000 compounds, about 8,600 (12%) showed an effect of 50% or more. The sample holds strong results, similar compounds and a random draw of the others, so the mix is not that of the screen.
# Tested on: Plasmodium berghei
# Test: Screen against P. berghei liver stage (PbLuc), transformed with Luciferase, at 10uM
# Assay type: functional, HepG2
# Conditions: tested at 10 uM
row,SMILES,INHIBITION [%]
1,C1CCC(CO[C@@H]2CC[C@H]3[C@H]2OCCN3CC2CCOCC2)C1,65.6
2,O=C(CN1CCCCC1)Nc1cc(C(F)(F)F)ccc1-n1cccc1,9
3,CN(Cc1ccc(-n2cccn2)cc1)C[C@@H]1CCCN2CCCC[C@H]12,70
4,CCN(C)C(=O)CCC(=O)c1cccs1,40.2
5,COCCC(=O)N1CC[C@@H](N2CCOCC2)[C@@H]1Cc1ccccc1,38.1
6,Fc1cccc(CN2CCOC3(COCCN(CC4CC4)C3)C2)c1 (configuration not stated),81
7,COc1ccc(CNC(C)c2cn[nH]c2C)cc1 (configuration not stated),11.8
8,CCC1CCCCCN1C(=O)c1ccc(N2CCC(O)CC2)cc1 (configuration not stated),-45.2
9,Cc1cnc2c(S(=O)(=O)N(C)C3CCS(=O)(=O)C3)cccc2c1 (configuration not stated),22.3
10,CN1CC(=O)N(c2ccccc2)CC12CCN(CC1CC1)C2 (configuration not stated),48.9
11,COc1cccc(OCCNS(=O)(=O)Cc2ccccc2)c1,10.7
12,CCc1nc(C)sc1CN1CCc2[nH]nc(-c3ccc(F)c(F)c3)c2C1,37.2
13,CN(C)S(=O)(=O)N1CC[C@]2(C[C@@H](OCc3ccccn3)CO2)C1,39.4
14,O=C(CC1CC1)NCc1cn2c(n1)CN(CC1CC1)CC2,9.67
15,CCN(CC)c1ncccc1CNCc1ccc(-c2ccn[nH]2)s1,27.6
16,CCc1nnc(CN2CCCCC2Cn2nc(C)nc2C)o1 (configuration not stated),22.3
17,Cc1nnc(N2C[C@H](C(=O)NCc3ccco3)[C@@H]3CCO[C@@H]3C2)s1,15.4
18,Cc1nccn1C1CCCN(C(=O)c2ccc3nncn3c2)C1 (configuration not stated),40.2
19,Cc1noc([C@H]2COC[C@H]3CN(C(=O)Cc4cccc(F)c4)C[C@H]32)n1,38.5
20,CCc1nc(CN2CCCC(NCc3cc(C)no3)C2)no1 (configuration not stated),29.5
21,Cc1nc(CN2C(=O)CC3(CCN(C(N)=O)CC3)c3ccccc32)cs1,36.4
22,CC(=O)N(Cc1ncc(C)o1)C1CCN(Cc2ccccc2C#N)C1 (configuration not stated),9.64

row,SMILES,INHIBITION [%]
1,CC(C)c1nc(CN2CCCC2Cn2cccn2)no1 (configuration not stated),19.6
2,CC(=O)Nc1ccc(CNc2ccn(Cc3ccccc3)n2)cc1,-51.8
3,CC1CCCN(C(=O)c2ccn(COc3ccccc3)n2)C1 (configuration not stated),27.5
4,CC(C)c1cc(C(=O)NCCc2nc(-c3cccnc3)n[nH]2)[nH]n1,12.365
5,CCS(=O)(=O)CC(=O)NC(c1ccccc1)C1CCCCC1 (configuration not stated),-5.53
6,Cc1c(C(C)NC(=O)N2CCN(C3CCCC3)CC2)cnn1C (configuration not stated),70.9
7,CCn1cc(CN2CCCC3(CCC(=O)N(CCC(C)C)C3)C2)cn1 (configuration not stated),65.2
8,CN1CCN(C(=O)c2cc(C#N)cn2C)c2ccccc2C1,-59.5
9,CCN(CC(C)C#N)C(=O)CNc1ccc(C(N)=O)c(C)c1 (configuration not stated),92.5
10,O=C(CCc1nc2cc(Br)cnc2[nH]1)NCc1cccnc1,-2.92
11,Cc1nc(CN2C[C@@H]3CN(c4ncc(F)cn4)C[C@@H]3C2=O)cs1,5.63
12,COCCNC(=O)[C@@H]1C[C@@H]2CCN(c3ncccn3)C[C@H]2O1,4.57
13,CCC1CCCN(C(=O)NCc2cccnc2-n2cccn2)C1 (configuration not stated),33.8
14,CCC(NC1Cc2ccccc2C1)c1ccc(S(C)(=O)=O)cc1 (configuration not stated),29.4
15,Cc1csc([C@H]2C[C@@H]3CCN(C(=O)c4ccnnc4)C[C@H]3O2)n1,4.61
16,CC(=O)NC1CCCN(C(=O)Nc2nnc(C(C)C)s2)C1 (configuration not stated),52
17,O=c1[nH]c(-c2ccncc2)ncc1-c1ccnc(NC2CC2)n1,18.9
18,CCCNCc1cn(Cc2ccccc2)nc1-c1cccnc1,16.5
19,N#CC1CCCN(S(=O)(=O)c2ccc(C(=O)NCC(F)F)cc2)C1 (configuration not stated),49.2
20,COc1cc(CN(C)C(C)c2ccccn2)cc2c1OCO2 (configuration not stated),58.6
21,c1cncc(CN2CCCn3nnc(COCC4CC4)c3C2)c1,64.7
22,Cc1ncc(CNc2cnccc2CO)s1,-37.7

row,SMILES,INHIBITION [%]
1,NCCn1nc(C2CCN(C(=O)Cc3ccccc3)C2)c2nccnc21 (configuration not stated),30.4
2,Cc1cnn(CC2CCCCN2Cc2cc(C)no2)c1 (configuration not stated),4.245
3,Cc1nn(C)c(C)c1C1CCCN1Cc1nc(C)c2ccccc2n1 (configuration not stated),12.7
4,O=S(=O)(N1CCOCC1)N1CCc2sccc2C1,76.8
5,CCOC(=O)c1c(NC(=O)CN2CCN(C(C)=O)CC2)sc(C)c1C,-13.5
6,CC(C)(C)c1nnc(CN2CCN(C(=O)N3CCCCC3)CC2)o1,29.5
7,Cc1nc(CN(C)C2CCN(Cc3nnc(C4CC4)o3)C2)no1 (configuration not stated),-55.4
8,Cc1nc2c(c(NC(C)c3nnn[nH]3)n1)Cc1ccccc1OC2 (configuration not stated),-45.5
9,COc1ccccc1NC(=O)c1cc2c([nH]c1=O)CCCC2=O,-15.9
10,O=C(C1CCOCC1)N1CCOCC(Cc2ncccn2)C1 (configuration not stated),19.3
11,Cn1nc(C2CCCN(Cc3cccc(F)c3)C2)c2nccnc21 (configuration not stated),31.3
12,Cc1oncc1C(=O)N1CCC2(CC1)CN(S(C)(=O)=O)c1ccccc12,-13.4
13,COCCN1CCC(NC(=O)Cn2cc(C)c3ccccc32)CC1,17.4
14,CSc1ccc(CN(C)Cc2noc(C(C)(C)C)n2)cc1,56.9
15,Cc1cc(NC(=O)CN2CCCC2c2c(C)nn(C)c2Cl)on1 (configuration not stated),-27.9
16,O=C(NCC1CCN(c2ncccn2)CC1)c1cnccn1,71.8
17,Cc1cnn(CC2CCCCN2C(=O)c2ccc3c(c2)COC3)c1 (configuration not stated),-18
18,Cc1cc(CN2CCOC(CN(C)c3cccnn3)C2)no1 (configuration not stated),26.9
19,O=C(c1ccncc1F)N1CC2CC1(C(=O)N1CCCC1)C2,58
20,Cc1cc(-c2ccc(=O)n(C3CCN(C(=O)C4CCC4)CC3)n2)c(C)o1,-30.9
21,Nc1nc2c(c3c1C(=O)NC3=O)CCC2,41.9
22,CN(CCc1cn[nH]c1)C(=O)C(c1ccc(F)cc1)N(C)C (configuration not stated),43.7

row,SMILES,INHIBITION [%]
1,O=C(NC1CCCCC1)N1CCc2onc(COc3cccnc3)c2C1,40.4
2,COCCN1C[C@@H]2CC[C@H]1CN(Cc1cc(=O)c3cc(C)ccc3[nH]1)C2,-23.5
3,CC(C)CS(=O)(=O)CC(=O)NC(C)(C)c1cccc(F)c1,52.2
4,CCc1nc(C)c(C(=O)NCC2COc3cc(OC)ccc3C2)o1 (configuration not stated),53.2
5,Cc1cc(NC(=O)CNC2CCc3ncnn3C2)no1 (configuration not stated),17.4
6,Cc1ccc(C(=O)N2CC3(CCNCC3)c3cc(Cl)ccc32)cn1,5.04
7,CC(C)(C)OC(=O)N1CCN(c2cccnc2)CC1C(=O)O (configuration not stated),20.2
8,NCc1cc(NCC(c2ccccn2)N2CCOCC2)ncn1 (configuration not stated),60.1
9,O=C(O)c1cccc2c(Br)cccc12,73.9
10,Nc1nc(Nc2ccccc2)cc(N2CCNCC2)n1,12.5
11,CN(C)C(=O)CN1CCOCC2(C1)CN(c1ncccn1)CCO2 (configuration not stated),11.6
12,Cc1cc(N2CCN(C(=O)c3cc(Cl)c[nH]3)CC2)nc(C(C)C)n1,24.6
13,Cn1cnc(S(=O)(=O)NCCCN2CCCC2=O)c1Cl,4.71
14,CCc1nnc(C2Cc3ccccc3CN2Cc2nc(C)no2)o1 (configuration not stated),9.64
15,COc1ccccc1OC(C)CNC(=O)c1cnc[nH]1 (configuration not stated),-15.5
16,CC(C)(C)CC(=O)N1CCc2sccc2C1,-46.6
17,Cc1noc(C)c1C(=O)N1C[C@H]2CCC[C@@]2(COc2ccccn2)C1,34.7
18,Cc1nc(CN2C(=O)C[C@H]3[C@H]2CCN3CC2CCOC2)cs1 (some centres not stated),56.6
19,Cc1nc(N2CCC3(CCOC3)C2)c2cc[nH]c2n1 (configuration not stated),71.1
20,c1cnc(-c2nc(CN3CCCN(Cc4cccs4)CC3)cs2)nc1,39.75
21,CCSc1ccc(C(=O)N2CC[C@](C)(O)[C@H](C)C2)s1,-5.12
22,Cn1nc(C2CCCN(Cc3cc(F)cc(F)c3)C2)c2nccnc21 (configuration not stated),36.4

row,SMILES,INHIBITION [%]
1,CC(C)NC(=O)[C@H]1C[C@H]2CN(C(=O)NC(C)C)C[C@@H]1O2,24
2,OCC1CCC2(CC1)CN(Cc1ccccc1F)Cc1ccccc1O2 (configuration not stated),53.5
3,COc1ccc(OC)c(C2CCN(C3CCN(C(C)=O)CC3)C2)c1 (configuration not stated),27.7
4,CC1(C)CN(CC(O)C(C)(C)C)C(=O)CN(C(=O)c2ccccc2)C1 (configuration not stated),4.07
5,COc1ccc(C(=O)N2CC[C@](C)(O)[C@H](C)C2)cc1N1CCOCC1,54.4
6,Nc1nccc(NCc2cc3n(n2)CCCN(C(=O)C2CCC2)C3)n1,28.5
7,CSC(C)C(=O)Nc1ccnn1-c1ccccc1C (configuration not stated),-2.61
8,CC(C)CN1CC(c2nc(-c3ccsc3)c[nH]2)CC1=O (configuration not stated),53.3
9,CC(C)C(C(=O)N1CCN(Cc2ccccn2)CC1)n1cncn1 (configuration not stated),-24.5
10,O=C(NCc1cccnc1-n1cncn1)c1ccc2c(c1)CCO2,-0.113
11,COc1ccc(Cn2c(CCc3c(C)n[nH]c3C)n[nH]c2=O)cc1,-5.08
12,CNC(=O)C1(C)CCCN1Cc1cnn(C)c1C (configuration not stated),37.8
13,CC1=N[C@@]2(CC[C@@H]3CN(C(=O)NCc4cccc(F)c4)C[C@@H]32)C(=O)N1,75.4
14,CC(C)(C)n1ncc2c1CCCC2NCc1cccc2c1OCO2 (configuration not stated),20.2
15,CCn1ccnc1CN1CCN(CCc2ccccn2)CC1C (configuration not stated),13.8
16,O=S(=O)(C1CC1)N1CC[C@@H](OCC2CC2)[C@@H]1Cc1ccncc1,47.5
17,COC(CNC(=O)C1CCCC1)c1ccc(C)s1 (configuration not stated),24.7
18,CC(=O)NC1CCCN(Cc2ccn(C)c(=O)c2)C1 (configuration not stated),-4.4825
19,CC(=O)Nc1ccsc1C(=O)N1CC[C@H]2CC[C@@H](C1)N2C,33.3
